Source: PubChem BioAssay (NCATS)

Assay: qHTS profiling of the MIPE4 collection as inhibitors of Plasmodium falciparum (DD2) proliferation (AID 743345)
Details: P. falciparum Dd2 in erythrocytes, SYBR Green DNA, 72 h; at 28.5 µM (top of the series) unless noted
How it was run: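 Parasite DNA was quantified by SYBR Green I fluorescence (ex 485, em 535 nm) after overnight lysis in saponin/Triton buffer at room temperature. Cultures at 0.3% parasitemia and 2.5% hematocrit were first exposed to compound for 72 h at 37 C; signals were normalised to artemisinin (0.29 uM) and vehicle wells.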

Compared with `CC1(C)[C@H](O[C@H]2O[C@H](C(=O)O)[C@@H](O)[C@H](O)[C@H]2O[C@@H]2O[C@H](C(=O)O)[C@@H](O)[C@H](O)[C@H]2O)CC[C@@]2(C)[C@H]1CC[C@]1(C)[C@H]2C(=O)C=C2[C@H]3C[C@@](C)(C(=O)O)CC[C@]3(C)CC[C@]21C`, `C=CCNc1c(O)cc2c(O)c1C[C@@H](C)C[C@H](OC)[C@@H](O)[C@@H](C)C=C(C)[C@H](OC(N)=O)[C@@H](OC)C=CC=C(C)C(=O)N2` is lower in parasite growth remaining, % of DMSO control (lower = more inhibition): 97.4% for the first, 6.14% for the second.

Going from `C=C[C@@H]1CN2CCC1C[C@H]2[C@H](O)c1ccnc2ccc(OC)cc12` (stereo partly specified) to `Cc1cc(-c2nnc3n2CCCCC3)c(C)n1-c1ccccc1`, the parasite growth remaining, % of DMSO control (lower = more inhibition) rises from 9.84% to 36.9%.

Compared with `Cn1cc(C=CC(=O)c2cccc(F)c2)cc1C=CC(=O)NO`, `CCOc1cc2ncc(C#N)c(Nc3ccc(OCc4ccccn4)c(Cl)c3)c2cc1NC(=O)C=CCN(C)C` is lower in parasite growth remaining, % of DMSO control (lower = more inhibition): 90.9% for the first, 7.24% for the second.

Going from `C=C1C(=O)O[C@H]2[C@@H]1CCC(C)=CCC[C@@]1(C)O[C@@H]21` to `COC[C@H](NC(=O)c1cnc(C)s1)C(=O)N[C@@H](COC)C(=O)N[C@@H](Cc1ccccc1)C(=O)[C@@]1(C)CO1`, the parasite growth remaining, % of DMSO control (lower = more inhibition) falls from 75.8% to 7.34%.

Going from `CCc1c(O)cc(O)c(C(=O)c2ccc(OCCN3CCOCC3)c(OC)c2)c1CC(=O)N(CCOC)CCOC` to `CC(=O)N1CCN(c2ccc(OCc3nn(C)c(C)c3-c3cccc4c(CCCOc5cccc6ccccc56)c(C(=O)O)n(Cc5cccnc5)c34)cc2)CC1`, the parasite growth remaining, % of DMSO control (lower = more inhibition) falls from 12.7% to 9.41%.

Work on `CCN(CC)CCNC(=O)c1c(C)[nH]c(C=C2C(=O)Nc3ccc(F)cc32)c1C` yielded a parasite growth remaining, % of DMSO control (lower = more inhibition) of 7.72% [at 57.5 µM].
